This note sets out measurements from PubChem BioAssay (NCI).

Compounds without any hit were thinned out: in the full panel of roughly 83,000, 20% have a hit.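 In brief: 96-well plates, 48 h treatment, single concentration, percent growth endpoint.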 A number with no mark means an inactive call. Activity calls are given as the source filed them. How the source made its calls: active means growth percent below 10; inactive means the rest.

The assay concerns SN12C renal. In words: NCI-60 one-dose screen, 48 h (100 = growth as untreated, 0 = no growth, -100 = all killed). As to conditions: 10 µM unless noted.
As for `Clc1ccc([I+]c2ccc(Cl)cc2Cl)c(Cl)c1`, the growth is 33.3%.

As to `Cc1ccc(C2=NN(c3ccc(S(N)(=O)=O)cc3)C(c3cn(-c4ccccc4)nc3-c3ccccc3)C2)cc1` (stereo not drawn), the growth was 30.7%.

In the case of `N#CC1=C(N)OC2=C(C(=O)CCC2)C1c1ccco1` (stereo not drawn), the growth was 107%. Next, `COC1=CC(c2ccc[nH]2)=N/C1=C\c1[nH]c(C)c(C(=O)CCCCC(=O)Oc2ccc3c(c2)CCC2C3CC[C@]3(C)[C@@H](O)CC[C@@H]23)c1C` (stereo partly drawn): 58.8%. Take `COc1ccc(NC(=O)CSc2nc3ccccc3c(=O)n2Cc2cc(OC)c(OC)c(OC)c2)cc1`: the growth was 79.6%. For `Nc1c(C(=O)Nc2c(Cl)cccc2Cl)sc2nc3c(cc12)CCCCC3`, the growth is 61.7%. Consider `O=C(CN1CCN(c2cc3c(cc2F)c(=O)c(C(=O)O)cn3C2CC2)CC1)Nc1ccc(C(=O)/C=C/c2ccccc2)cc1`, for which the growth was 11.3%.

For the molecule `COc1cc(/C=C/C(=O)c2ccc(NC(=O)CN3CCN(c4cc5c(cc4F)c(=O)c(C(=O)O)cn5C4CC4)CC3)cc2)cc(OC)c1OC`, the growth is 10.3%. Next, `NC(=O)c1c(NC(=O)c2ccc(OCC3CCCO3)cc2)sc2c1CCCC2` (stereo not drawn): 90.7%; `COc1ccc(/C=C/C(=O)OCC(=O)NNC(=O)c2ccccc2)cc1OC`: 101%; `Cc1sc(N=Nc2ccc(N(C)C)cc2)[n+]([O-])c1C`: 96.7%. As to `O=C(/C=C/c1ccccc1)n1c(-c2ccc(Cl)cc2)nc2ccccc21`, the growth is -48.5% (active). As to `COC(=O)[C@H]1[C@H](OC)[C@@H](OC(=O)/C=C/c2ccncc2)CC2CN3CCc4c([nH]c5cc(OC)ccc45)[C@@H]3C[C@@H]21` (stereo partly drawn), the growth is 70.2%. Next, `O=C1Nc2ccc(Br)cc2C1=N/C=c1\[nH]c(=O)/c(=C/c2ccc(Cl)cc2)s1`: 102%; `Nc1c(C(=O)Nc2cccc(C(F)(F)F)c2)sc2nc3c(cc12)CCCCC3`: 2.78% (active). For `COc1cc(/C=C2\C=C(c3ccc(F)cc3)N(Cc3ccccc3)C2=O)cc(OC)c1OC` the value was 65.7%; for `Clc1nc(Cl)c2ncn(C/C=C/Cn3cnc4c(Cl)nc(Cl)nc43)c2n1`, 96.5%; for `NC(C(=O)O)C(O)c1ccc(OCc2ccccc2)c(OCc2ccccc2)c1` (stereo not drawn), 107%. Next, `Nc1c(C(=O)Nc2ccccc2)sc2nc3c(cc12)CCC3`: 85%; `COc1ccc(/C=C/c2cc(N3CCOCC3)c3cc(F)c(F)cc3n2)cc1OC`: 44.4%; `O=[N+]([O-])c1cccc(-c2cc(-c3cc(Br)ccc3O)[nH]n2)c1`: 24.8%. Turning to `COC1=CC(c2ccc[nH]2)=N/C1=C\c1[nH]c(C)c(C(=O)CCC(=O)Oc2ccc3c(c2)CCC2C3CC[C@]3(C)[C@@H](O)CC[C@@H]23)c1C` (stereo partly drawn), the growth is 17.3%. Next, `COc1ccc(C2=NN(c3ccc(S(N)(=O)=O)cc3)C(c3cn(-c4ccccc4)nc3-c3ccc(Cl)cc3)C2)cc1` (stereo not drawn): 96.7%; `COc1cc(CCn2nnc3c(NCCCCO)ncnc32)cc(OC)c1`: 102%. Next, `Clc1ccc(-c2nc(-c3ccco3)cn3ccnc23)cc1`: 65.7%. With `O=C(c1ccncc1)N1N=C(c2ccc(Cl)cc2)CC1c1c[nH]c2ccccc12` (stereo not drawn), the growth is 92.9%. Next, `COc1ccc(-c2cn[nH]c2-c2cc(OC)c3c(c2)OCCO3)cc1`: 29.6%; `O=S(=O)(c1ccccc1)n1ccc(-c2ccc3c(c2)CCO3)n1`: 67.9%.

`COC1=CC(c2ccc[nH]2)=N/C1=C\c1[nH]c(C)c(C(=O)CCCCC(=O)NCc2ccccc2)c1C`: the growth is 44.9%. In the case of `Nc1c(C(=O)Nc2cccc([N+](=O)[O-])c2)sc2nc3c(cc12)C(O)CCC3` (stereo not drawn), the growth was 65.8%.

Turning to `COc1cccc(NC(=O)c2sc3nc4c(cc3c2N)CCCC4)c1`, the growth is 58.9%. As to `O=C(Nc1cccc(C(F)(F)F)c1)Nc1ccc(OCc2nnc(-c3ccccc3)o2)c(F)c1`, the growth was 52.8%. Take `CC(=O)Nc1nc(C(=O)N2N=C(C)/C(=C/c3ccc(Cl)cc3)C2=O)cs1`: the growth was 105%. Next, `COc1cc(C(=O)OCCCCCCCCCCC[P+](c2ccccc2)(c2ccccc2)c2ccccc2)ccc1O`: -70.1% (active); `O=C(NCCCN1CCN(CCCNC(=O)C2CCCCC2)CC1)C1CCCCC1`: 97.1%. For `COc1cc2c(cc1OC)C1(C)N(CC2)C(=O)OC1(C)C` (stereo not drawn) the value was 101%; for `CCCCCc1c(C)[nH]c(/C=c2\[nH]/c(=C3/C=c4ccccc4=N3)cc2OC)c1C`, -51.4% (active). Consider `COc1cc(-c2n[nH]nc2-c2ccc3c(c2)OCCO3)cc(OC)c1OC`, for which the growth was 31%.
